From PubChem BioAssay AID1159580 (chemical genetic matrix, 2015)
Among all 5,500 compounds or so, about 2,000 (36%) were called active. Roughly 18% stayed inconclusive and do not appear here. Cut-off read from the data, not from the text of the source: active = normalized growth mostly below about 0.91 (no sharp cut-off); inconclusive = no clear call, values can overlap the other calls; inactive = mostly above about 0.92. Some of the results follow.

Assay: chemical genetic growth profiling, strain panel (AID 1159580);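 note: tested at 20 µM; growth read once vehicle control cultures reached saturation at 30 °C; 1 = growth at the plate median or of vehicle wells; lower values mean less growth of the strain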
Conditions: growth OD
[1] = S. cerevisiae deletion strains, locus YJR075W, strain HOC1, stronger effect = lower value
[2] = S. cerevisiae deletion strains, locus YMR307W, strain GAS1, stronger effect = lower value
[3] = S. cerevisiae deletion strains, locus YNL153C, strain GIM3, stronger effect = lower value

Measured: normalized growth

CN1CCC(c2c[nH]c3ccc(O)cc23)CC1
inactive: S. cerevisiae deletion strains, locus YAL040C, strain CLN3, stronger effect = lower value 0.986 | S. cerevisiae deletion strains, locus YCL061C, strain MRC1 (second series), stronger effect = lower value 1.01 | S. cerevisiae deletion strains, locus YDR150W, strain NUM1, stronger effect = lower value 1.01 | S. cerevisiae deletion strains, locus YDR363W, strain ESC2, stronger effect = lower value 1 | S. cerevisiae deletion strains, locus YER002W, strain NOP16, stronger effect = lower value 0.987 | [1] 1.01 | [2] 0.988 | [3] 0.948 | S. cerevisiae deletion strains, locus YNL175C, strain NOP13, stronger effect = lower value 1.01 | S. cerevisiae deletion strains, locus YNL197C, strain WHI3, stronger effect = lower value 0.999 | S. cerevisiae deletion strains, locus YNL224C, strain SQS1, stronger effect = lower value 1.02 | S. cerevisiae deletion strains, locus YOR083W, strain WHI5 (second series), stronger effect = lower value 1.04 | S. cerevisiae deletion strains, locus YPL055C, strain LGE1, stronger effect = lower value 0.996

CSCCC(NC=O)C(=O)NC(C)C(=O)O (stereo not drawn)
inactive: S. cerevisiae deletion strains, locus YBR021W, strain FUR4, stronger effect = lower value 0.982 | S. cerevisiae deletion strains, locus YBR229C, strain ROT2, stronger effect = lower value 0.989 | S. cerevisiae deletion strains, locus YCL029C, strain bik1, stronger effect = lower value 0.983 | S. cerevisiae deletion strains, locus YDL035C, strain GPR1, stronger effect = lower value 1.01 | S. cerevisiae deletion strains, locus YDL074C, strain BRE1, stronger effect = lower value 1.02 | S. cerevisiae deletion strains, locus YDL101C, strain DUN1, stronger effect = lower value 0.998 | S. cerevisiae deletion strains, locus YDL134C, strain PPH21, stronger effect = lower value 0.989 | S. cerevisiae deletion strains, locus YDL185W, strain tfp1, stronger effect = lower value 0.977 | S. cerevisiae deletion strains, locus YDL192W, strain arf1, stronger effect = lower value 0.972 | S. cerevisiae deletion strains, locus YDR101C, strain arx1, stronger effect = lower value 0.983 | S. cerevisiae deletion strains, locus YDR162C, strain NBP2, stronger effect = lower value 0.997 | S. cerevisiae deletion strains, locus YDR318W, strain mcm21, stronger effect = lower value 0.988 | S. cerevisiae deletion strains, locus YDR388W, stronger effect = lower value 0.985 | S. cerevisiae deletion strains, locus YDR502C, strain sam2, stronger effect = lower value 0.992 | S. cerevisiae deletion strains, locus YEL061C, strain CIN8, stronger effect = lower value 0.995 | S. cerevisiae deletion strains, locus YER110C, stronger effect = lower value 0.976 | S. cerevisiae deletion strains, locus YER155C, strain BEM2, stronger effect = lower value 0.993 | S. cerevisiae deletion strains, locus YER167W, strain BCK2, stronger effect = lower value 0.988 | S. cerevisiae deletion strains, locus YGL078C, strain dbp3, stronger effect = lower value 0.978 | S. cerevisiae deletion strains, locus YGL086W, strain mad1, stronger effect = lower value 0.996 | S. cerevisiae deletion strains, locus YGL248W, strain PDE1, stronger effect = lower value 1.01 | S. cerevisiae deletion strains, locus YGR078C, strain PAC10, stronger effect = lower value 1.03 | S. cerevisiae deletion strains, locus YGR135W, strain pre9, stronger effect = lower value 0.984 | S. cerevisiae deletion strains, locus YGR229C, strain SMI1, stronger effect = lower value 0.995 | S. cerevisiae deletion strains, locus YGR252W, strain gcn5, stronger effect = lower value 0.972 | S. cerevisiae deletion strains, locus YHR030C, strain SLT2, stronger effect = lower value 0.989 | S. cerevisiae deletion strains, locus YHR079C, strain IRE1 (second series), stronger effect = lower value 0.988 | S. cerevisiae deletion strains, locus YHR094C, strain hxt1, stronger effect = lower value 0.978 | S. cerevisiae deletion strains, locus YHR129C, strain ARP1, stronger effect = lower value 0.996 | S. cerevisiae deletion strains, locus YHR200W, strain rpn10, stronger effect = lower value 0.987 | S. cerevisiae deletion strains, locus YIL066C, strain RNR3, stronger effect = lower value 1 | S. cerevisiae deletion strains, locus YIL073C, strain SPO22, stronger effect = lower value 0.943 | S. cerevisiae deletion strains, locus YIL125W, strain kgd1, stronger effect = lower value 0.987 | S. cerevisiae deletion strains, locus YIR030C, strain dcg1, stronger effect = lower value 0.983 | S. cerevisiae deletion strains, locus YJL095W, strain BCK1, stronger effect = lower value 1.04 | S. cerevisiae deletion strains, locus YJL134W, strain LCB3, stronger effect = lower value 0.991 | S. cerevisiae deletion strains, locus YJL168C, strain set2, stronger effect = lower value 0.985 | S. cerevisiae deletion strains, locus YJL187C, strain SWE1 (second series), stronger effect = lower value 1.01 | S. cerevisiae deletion strains, locus YJR043C, strain POL32, stronger effect = lower value 1.02 | [1] 1.01 | S. cerevisiae deletion strains, locus YKL009W, strain mrt4, stronger effect = lower value 0.974 | S. cerevisiae deletion strains, locus YKL068W, stronger effect = lower value 0.986 | S. cerevisiae deletion strains, locus YKL085W, strain MDH1 (second series), stronger effect = lower value 1.01 | S. cerevisiae deletion strains, locus YKL085W, strain MDH1, stronger effect = lower value 1.01 | S. cerevisiae deletion strains, locus YKL190W, strain CNB1, stronger effect = lower value 1 | S. cerevisiae deletion strains, locus YKR001C, strain vps1, stronger effect = lower value 0.988 | S. cerevisiae deletion strains, locus YLR039C, strain RIC1, stronger effect = lower value 1.01 | S. cerevisiae deletion strains, locus YLR058C, strain SHM2, stronger effect = lower value 0.996 | S. cerevisiae deletion strains, locus YLR102C, strain apc9, stronger effect = lower value 0.98 | S. cerevisiae deletion strains, locus YLR262C, strain YPT6, stronger effect = lower value 1.04 | S. cerevisiae deletion strains, locus YLR268W, strain sec22, stronger effect = lower value 0.987 | S. cerevisiae deletion strains, locus YLR330W, strain CHS5, stronger effect = lower value 0.99 | S. cerevisiae deletion strains, locus YLR342W, strain FKS1 (second series), stronger effect = lower value 0.987 | S. cerevisiae deletion strains, locus YLR371W, strain rom2, stronger effect = lower value 0.972 | S. cerevisiae deletion strains, locus YLR418C, strain cdc73, stronger effect = lower value 0.994 | S. cerevisiae deletion strains, locus YML016C, strain PPZ1, stronger effect = lower value 0.993 | S. cerevisiae deletion strains, locus YML032C, strain rad52, stronger effect = lower value 0.987 | S. cerevisiae deletion strains, locus YML124C, strain tub3, stronger effect = lower value 0.981 | S. cerevisiae deletion strains, locus YMR078C, strain ctf18, stronger effect = lower value 0.984 | S. cerevisiae deletion strains, locus YMR223W, strain ubp8, stronger effect = lower value 0.986 | S. cerevisiae deletion strains, locus YMR263W, strain SAP30, stronger effect = lower value 1.01 | [2] 0.872 | S. cerevisiae deletion strains, locus YNL067W, strain RPL9B, stronger effect = lower value 1.03 | [3] 1.04 | S. cerevisiae deletion strains, locus YNL233W, strain BNI4, stronger effect = lower value 1.01 | S. cerevisiae deletion strains, locus YNL250W, strain rad50, stronger effect = lower value 0.983 | S. cerevisiae deletion strains, locus YNL271C, strain bni1, stronger effect = lower value 0.968 | S. cerevisiae deletion strains, locus YNL298W, strain CLA4, stronger effect = lower value 0.99 | S. cerevisiae deletion strains, locus YNL307C, strain MCK1, stronger effect = lower value 0.989 | S. cerevisiae deletion strains, locus YNR052C, strain pop2, stronger effect = lower value 0.983 | S. cerevisiae deletion strains, locus YOL006C, strain TOP1, stronger effect = lower value 1.05 | S. cerevisiae deletion strains, locus YOL012C, strain htz1 1.02 | S. cerevisiae deletion strains, locus YOL147C, strain pex11, stronger effect = lower value 0.983 | S. cerevisiae deletion strains, locus YOR061W, strain CKA2, stronger effect = lower value 0.993 | S. cerevisiae deletion strains, locus YOR069W, strain VPS5, stronger effect = lower value 0.983 | S. cerevisiae deletion strains, locus YOR136W, strain idh2, stronger effect = lower value 0.995 | S. cerevisiae deletion strains, locus YOR144C, strain elg1, stronger effect = lower value 0.984 | S. cerevisiae deletion strains, locus YOR184W, strain ser1, stronger effect = lower value 0.995 | S. cerevisiae deletion strains, locus YOR316C, strain cot1, stronger effect = lower value 0.972 | S. cerevisiae deletion strains, locus YPR119W, strain clb2, stronger effect = lower value 0.991 | S. cerevisiae deletion strains, locus YPR141C, strain kar3, stronger effect = lower value 0.978 | S. cerevisiae deletion strains, locus YPR163C, strain tif3, stronger effect = lower value 0.988 | S. cerevisiae deletion strains, locus YPR167C, strain met16, stronger effect = lower value 0.978 | S. cerevisiae deletion strains, strain wtn01, stronger effect = lower value 0.992 | S. cerevisiae strains, strain wild type, stronger effect = lower value 0.996
